For assay [1], the system named is PRMT1 (protein arginine N-methyltransferase 1). In words: PRMT1 binders on small-molecule microarrays, primary screen, biochemical, small-molecule microarray, 635 nm fluorescence (AID 1088).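 Note: binding of Prmt1 protein to compounds spotted on small-molecule microarray slides.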 The settings on record: small-molecule microarray binding, higher = more signal.
The nature of assay [2]: yeast growth modulation, basal conditions, primary screen, YJM789 clinical isolate, OD600, 24 h (AID 1089).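 Note: growth of clinical yeast isolate S. cerevisiae YJM 789 seeded 1000 cells per well; test concentration not given here.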 The settings on record: S. cerevisiae YJM789 growth, higher = more signal, called active from +8 up or from −8 down.
Assay [3] is described as follows: fission yeast growth modulation, primary screen, strain 972, OD600, 24 h, no modulator (AID 1090).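 Note: basal condition with compound alone and no growth modifier present; test concentration not given here.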 The conditions noted are these: S. pombe 972 growth, higher = more signal, called active from +8 up or from −8 down.
A short description of assay [4]: S. cerevisiae growth modulation with rapamycin, primary screen, strain BY4716, OD600, 96 h (AID 1091). Note: test concentration not given here. The settings on record: higher = more signal, called active from +8 up or from −8 down.
For assay [5], the target named is Torsin-1A-interacting protein 2 (Homo sapiens) (UniProt Q8NFQ8). In words: LULL1 binders on small-molecule microarray, primary screen, cell lysate, human LULL1 lysate, 635/667 nm fluorescence (AID 1092).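 Note: probe is lysate of COS7 cells overexpressing human LULL1; score merges per-feature 667 nm fluorescence with signal-to-noise.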 The settings on record: hLULL1 lysate binding, 635 nm fluorescence, higher = more signal.
Sequence of Torsin-1A-interacting protein 2 (Homo sapiens) (Q8NFQ8 whole entry, looked up): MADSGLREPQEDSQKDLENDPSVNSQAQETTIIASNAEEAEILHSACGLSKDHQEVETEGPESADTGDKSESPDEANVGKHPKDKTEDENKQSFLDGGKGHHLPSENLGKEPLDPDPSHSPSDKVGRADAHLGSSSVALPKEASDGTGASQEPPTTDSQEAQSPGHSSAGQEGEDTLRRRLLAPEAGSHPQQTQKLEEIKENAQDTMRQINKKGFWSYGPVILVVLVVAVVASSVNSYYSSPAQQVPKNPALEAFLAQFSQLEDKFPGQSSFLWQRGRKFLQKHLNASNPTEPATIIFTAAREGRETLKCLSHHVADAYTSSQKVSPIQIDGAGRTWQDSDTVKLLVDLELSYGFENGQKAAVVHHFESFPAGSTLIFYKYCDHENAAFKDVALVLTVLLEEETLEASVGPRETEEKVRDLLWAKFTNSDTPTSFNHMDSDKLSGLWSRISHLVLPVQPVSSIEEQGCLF
Assay [6] is described as follows: E. coli growth modulation, two-sided OD650, primary screen, E. coli filamentation project, strain DRC41, 24 h (AID 1093).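 Note: MC1000 strain lacking acrAB efflux and sulA so SOS filamentation is blocked; test concentration not given here.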 The settings on record: OD650, 24 h, higher = more signal, called active from +8 up or from −8 down.
The nature of assay [7]: small-molecule microarray binders of probe aLefty2, primary screen, biochemical, biotinylated probe, 635/667 nm fluorescence (AID 1094).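 Note: score merges spot fluorescence near 667 nm with spot signal-to-noise ratio.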 The settings on record: higher = more signal.
Assay [8] deals with Noggin (protein binding on small-molecule microarray). Kind of assay: Noggin binders on small-molecule microarray, primary screen, biochemical, 635/667 nm fluorescence (AID 1095).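 Note: score merges 667 nm feature fluorescence with signal to noise over triplicate slides.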 The conditions noted are these: 635 nm fluorescence, higher = more signal.
Assay [9] deals with Neurogenic locus notch homolog protein 3 (Homo sapiens) (UniProt Q9UM47). In words: NOTCH3 binders on small-molecule microarray, primary screen, biochemical, 635/667 nm fluorescence (AID 1096). The settings on record: NOTCH3 binding, 635 nm fluorescence, higher = more signal.
Sequence of Neurogenic locus notch homolog protein 3 (Homo sapiens) (Q9UM47 whole entry, looked up): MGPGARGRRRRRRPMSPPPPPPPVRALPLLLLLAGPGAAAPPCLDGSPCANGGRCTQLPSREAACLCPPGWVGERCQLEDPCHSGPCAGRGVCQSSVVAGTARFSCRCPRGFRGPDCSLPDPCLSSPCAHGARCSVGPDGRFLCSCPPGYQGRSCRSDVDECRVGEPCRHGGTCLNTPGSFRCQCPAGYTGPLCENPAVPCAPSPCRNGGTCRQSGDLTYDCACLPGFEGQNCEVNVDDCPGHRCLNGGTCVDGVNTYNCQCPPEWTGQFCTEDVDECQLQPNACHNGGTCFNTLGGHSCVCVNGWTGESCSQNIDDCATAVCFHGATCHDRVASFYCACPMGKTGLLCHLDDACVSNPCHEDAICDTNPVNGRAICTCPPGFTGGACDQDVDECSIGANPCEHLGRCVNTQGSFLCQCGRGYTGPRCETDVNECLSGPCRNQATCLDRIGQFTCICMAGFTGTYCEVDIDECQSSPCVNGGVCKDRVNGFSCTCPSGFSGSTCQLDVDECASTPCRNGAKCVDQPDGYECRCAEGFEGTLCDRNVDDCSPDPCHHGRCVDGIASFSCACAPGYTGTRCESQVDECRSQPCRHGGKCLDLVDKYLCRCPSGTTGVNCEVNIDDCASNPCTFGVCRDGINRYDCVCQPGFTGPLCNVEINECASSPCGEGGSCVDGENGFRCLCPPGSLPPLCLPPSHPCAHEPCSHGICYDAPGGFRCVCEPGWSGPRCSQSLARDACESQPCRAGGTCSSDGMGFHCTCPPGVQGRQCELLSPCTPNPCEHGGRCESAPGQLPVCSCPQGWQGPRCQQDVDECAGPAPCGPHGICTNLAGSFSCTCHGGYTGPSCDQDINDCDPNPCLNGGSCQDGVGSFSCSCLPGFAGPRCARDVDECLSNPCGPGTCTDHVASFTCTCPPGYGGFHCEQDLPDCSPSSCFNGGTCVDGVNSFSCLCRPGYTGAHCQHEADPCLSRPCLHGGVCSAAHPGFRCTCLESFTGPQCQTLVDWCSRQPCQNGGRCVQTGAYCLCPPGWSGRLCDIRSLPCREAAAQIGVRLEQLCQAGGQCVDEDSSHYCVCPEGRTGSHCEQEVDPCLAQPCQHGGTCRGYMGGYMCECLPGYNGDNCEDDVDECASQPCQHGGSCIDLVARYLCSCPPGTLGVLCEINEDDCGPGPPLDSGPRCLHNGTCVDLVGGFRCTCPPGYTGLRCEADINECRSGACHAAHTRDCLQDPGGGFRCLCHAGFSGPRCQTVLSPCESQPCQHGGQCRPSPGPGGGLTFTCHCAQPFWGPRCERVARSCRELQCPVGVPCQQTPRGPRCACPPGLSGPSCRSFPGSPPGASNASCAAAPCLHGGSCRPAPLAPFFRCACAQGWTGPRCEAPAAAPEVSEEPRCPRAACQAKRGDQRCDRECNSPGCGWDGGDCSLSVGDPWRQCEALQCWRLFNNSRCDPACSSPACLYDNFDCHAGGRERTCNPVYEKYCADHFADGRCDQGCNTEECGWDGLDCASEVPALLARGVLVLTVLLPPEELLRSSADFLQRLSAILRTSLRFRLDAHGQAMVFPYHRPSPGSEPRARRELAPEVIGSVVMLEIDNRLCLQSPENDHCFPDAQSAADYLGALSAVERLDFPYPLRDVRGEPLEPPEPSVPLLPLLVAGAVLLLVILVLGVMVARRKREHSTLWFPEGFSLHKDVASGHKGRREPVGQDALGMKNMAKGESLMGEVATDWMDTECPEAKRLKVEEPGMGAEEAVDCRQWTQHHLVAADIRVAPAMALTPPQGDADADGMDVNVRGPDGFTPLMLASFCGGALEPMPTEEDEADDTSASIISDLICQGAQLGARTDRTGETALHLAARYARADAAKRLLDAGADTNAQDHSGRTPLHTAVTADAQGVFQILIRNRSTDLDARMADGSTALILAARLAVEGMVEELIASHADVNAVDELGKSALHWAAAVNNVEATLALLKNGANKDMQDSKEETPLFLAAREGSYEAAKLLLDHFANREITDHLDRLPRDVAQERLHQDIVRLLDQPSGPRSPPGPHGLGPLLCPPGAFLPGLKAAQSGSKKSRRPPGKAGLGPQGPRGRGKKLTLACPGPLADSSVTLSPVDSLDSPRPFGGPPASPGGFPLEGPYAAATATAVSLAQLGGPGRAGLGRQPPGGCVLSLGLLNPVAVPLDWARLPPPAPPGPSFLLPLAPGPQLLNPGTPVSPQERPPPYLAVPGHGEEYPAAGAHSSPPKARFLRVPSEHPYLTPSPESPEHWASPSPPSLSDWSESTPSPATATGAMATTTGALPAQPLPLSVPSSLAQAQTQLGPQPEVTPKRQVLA
Assay [10] is described as follows: small-molecule microarray binders of probe aEGFR, primary screen, biochemical, biotinylated probe, 635/667 nm fluorescence (AID 1097).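 Note: probe is a biotinylated anti-EGFR antibody binding compounds printed on slides; score combines fluorescence near 667 nm and signal to noise of each spot.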 The conditions noted are these: higher = more signal.

SMILES strings stand for the structures. Activity calls are given as the source filed them.

On to `O=C1C2C=CC(C(O)c3ccc(-c4ccccc4)s3)N(n3cnnc3)C2C(=O)N1Cc1ccccc1` (stereo not given), for which the composite z-score in assay [1] is 0.147; in assay [5], 1.77; in assay [7], -0.0823; in assay [8] it was -0.0489; in [9] it was 0.225; in assay [10], -0.0716. The z-score in assay [2] was -0.466 (inactive); in [3], -11.7 (active); in assay [4], -0.0238 (inactive); in assay [6], -0.485 (inactive).

For the compound `COc1cc(C(O)C2C=CC3C(=O)N(c4ccccc4)C(=O)C3N2Nc2ccc(C#N)cc2)cc(OC)c1OC` (stereo not given), the composite z-score in assay [1] was 1.54; in assay [5] it was 3.84; in assay [7] it was 0.368; in assay [8] it was -0.0742; in assay [9], 1.03; in [10], 0.273. Moreover, the z-score was -0.531 (inactive) in [2], 0.849 (inactive) in [3], 1.75 (inactive) in [4] and -1.27 (inactive) in [6].

`COC(=O)[C@@]1(Cc2ccc(F)cc2)[C@H]2c3cc(C(=O)N(C)C)n(CCc4ccccn4)c3C[C@H]2CN1C(=O)c1ccccc1`: the composite z-score was 1.16 in [1]; 3.94 in [5]; -0.0278 in assay [7]; 0.259 in assay [8]; 0.861 in assay [9]; 0.709 in [10]. In addition, the z-score was 2.9 (inactive) in assay [2], 0.423 (inactive) in [3], -0.616 (inactive) in [4] and 0.196 (inactive) in [6].

On to `CN(C)CCCCCCNC(=O)[C@H]1C[C@H]2C(=O)N[C@@H](CCCCN)C(=O)N2[C@H]1c1ccc(O)cc1`, for which the composite z-score in assay [1] came out at 1.54; in [5], 4.58; in [7], 1.76; in assay [8] it was 2.02; in assay [9] it was 1; in assay [10], 1.15. Further, the z-score was -0.329 (inactive) in [2], -2.88 (inactive) in assay [3], -0.02 (inactive) in assay [4] and -0.151 (inactive) in [6].

In the case of `O=C1N(CCS(=O)(=O)c2ccccc2)c2ccccc2C[C@@]12COC(c1ccc(OCCCO)cc1)=N2`, the composite z-score is 1.47 in assay [1]; 2.9 in assay [5]; 0.456 in assay [7]; 0.75 in assay [8]; 1.07 in [9]; 0.242 in assay [10]. Moreover, the z-score in [2] was 0.631 (inactive); in assay [3] it was -1.07 (inactive); in assay [4], 1.14 (inactive); in [6], -0.405 (inactive).

For the compound `CCCCC(O)C1C=CC2C(=O)N(C3CCCCC3)C(=O)C2N1Nc1ccc(OC)cc1` (stereo not given), the composite z-score was 1.19 in assay [1]; 2.77 in [5]; 0.165 in [7]; 0.5 in assay [8]; 1.1 in assay [9]; -0.0661 in assay [10]. Further, the z-score in assay [2] was 0.595 (inactive); in assay [3], 0.241 (inactive); in [4], 1.15 (inactive); in [6], 0.202 (inactive).

With `CCOC(=O)C[C@H]1[C@H](OC(=O)c2ccccc2-c2ccccc2)[C@@H](NC(=O)Cc2ccc(OC)cc2)c2cc(OCCCO)ccc2N1C(=O)c1ccccc1`, the composite z-score in [1] was -0.617; in assay [5], 1.33; in assay [7], -0.218; in [8], -0.337; in assay [9] it was -0.231; in assay [10], -0.115. Besides, the z-score in assay [2] was 0.82 (inactive); in [3], 0.266 (inactive); in [4], 1.36 (inactive); in [6], -1.08 (inactive).

Regarding `COC(=O)[C@@]1(Cc2ccc(OC)cc2)[C@H]2c3cc(C(=O)N(C)C)n(Cc4c(OC)[nH]cc(C)c4=O)c3C[C@H]2CN1C(=O)c1ccccc1`, the composite z-score in assay [1] is -0.386; in assay [5] it was 3.62; in assay [7], -0.0404; in assay [8], -0.0598; in assay [9], 0.145; in assay [10], 0.487. Further, the z-score in assay [2] is -1.88 (inactive); in [3], 0.349 (inactive); in assay [4], -0.464 (inactive); in assay [6], -0.252 (inactive).

On to `CCN(CC)c1ccc(N2CC=CC34O[C@@H]5/C=C\CCCOC(=O)C5[C@H]3C(=O)N(C(CO)C(C)C)[C@@H]4C2=O)cc1` (stereo not given in full), for which the composite z-score in [1] is 0.0395; in [5] it was 2.03; in assay [7], -0.168; in assay [8], -0.708; in [9], -0.0981; in [10] it was -0.198. Further, the z-score in assay [2] was 0.803 (inactive); in [3], -0.193 (inactive); in assay [4] it was -0.0204 (inactive); in assay [6], -0.309 (inactive).

Consider `COC(=O)[C@@]1(Cc2ccccc2)[C@H]2c3cc(C(=O)N4CCCC4)n(C)c3C[C@H]2CN1C(=O)c1ccccc1`, for which the composite z-score in assay [1] was determined as 0.0683; in [5], 3.35; in [7], 0.0165; in assay [8], 0.0182; in assay [9], 0.732; in assay [10], 0.287. In addition, the z-score in assay [2] is 0.29 (inactive); in [3], 0.68 (inactive); in assay [4], 0.0928 (inactive); in [6], 0.391 (inactive).

As for `C=CC[C@@H](OC(=O)Nc1ccc(OC)cc1)c1ccc(O)c2ccccc12`, the composite z-score was 1.28 in assay [1]; 2.28 in assay [5]; -0.142 in [7]; 1.46 in assay [8]; 1.05 in [9]; 0.0225 in assay [10]. Besides, the z-score in [2] is -23.6 (active); in assay [3] it was -19.6 (active); in [4] it was -1.31 (inactive); in [6] it was 1.05 (inactive).

On to `O=c1oc(-c2ccccc2)nc2cc(Br)ccc12`, for which the composite z-score in assay [1] was 0.35; in [5] it was 0.711; in [7], -0.0478; in [8] it was 0.625; in assay [9], 0.693; in assay [10], -0.111. The z-score in assay [2] was 0.844 (inactive); in assay [3] it was -1.43 (inactive); in assay [4], -0.0605 (inactive); in [6], 0.258 (inactive).

As to `COc1ccc(CCNC(=O)[C@@H]2c3ccccc3C(=O)N(Cc3ccc(OC(F)(F)F)cc3)[C@H]2c2ccc(CO)cc2)cc1`, the composite z-score is 1.55 in assay [1]; 2.48 in assay [5]; -0.169 in assay [7]; 0.54 in assay [8]; 0.342 in assay [9]; -0.0967 in assay [10]. Moreover, the z-score in assay [2] is -0.392 (inactive); in assay [3], -0.51 (inactive); in assay [4], -0.0066 (inactive); in [6] it was -0.652 (inactive).

With `COc1ccc(C#Cc2ccc3c(c2)[C@]2(C(=O)N3)[C@H](C(=O)NC[C@H](O)c3ccccc3)[C@H]3C(=O)O[C@H](c4ccccc4)[C@H](c4ccccc4)N3[C@@H]2c2ccc(OCCO)cc2)cc1`, the composite z-score in assay [1] is 1.49; in [5], 2.96; in [7], -0.22; in assay [8], 1.52; in assay [9], 1.09; in assay [10] it was -0.0746. For the same compound, the z-score was 2.85 (inactive) in assay [2], 1.64 (inactive) in assay [3], 4.35 (inactive) in assay [4] and -0.508 (inactive) in assay [6].

The values above are taken from PubChem BioAssay.
